The values below come from PubChem BioAssay (Tox21).

Structures are written as SMILES. Several values for one entry are separate records, joined by “and”; a condition that tells them apart may be missing. Equal entries are not always repeated. Values without a mark were called inactive. Activity calls are given as the source filed them. Calls come from the whole dose curve.
% is set by controls: 0 for no effect and ±100 for the full control effect.

One experiment in a line: qHTS assay to identify small molecule agonists of the estrogen related receptor (ERR) signaling pathway from Tox21 library (AID 1224849). Note: nearly all actives have a fitted effect of over 15% in size. The conditions noted are these: ERR reporter cell line, ONE-Glo luciferase, 18 h; at 42.5 µM (top of the series). The text has this: National Center for Advancing Translational Sciences [NCATS]
NIH Chemical Genomics Center [NCGC]
U.S. Environmental Protection Agency [EPA]
National Institutes of Environmental Health Sciences [NIEHS]
National Toxicology Program [NTP]
Estrogen related receptors (ERRs), the first orphan nuclear receptors discovered, play an important role in the control of cellular energy metabolism. ERRs are required for high-energy production in response to the environmental challenges. ERR-alpha was also identified as an adverse marker for breast cancer progression; ERR-alpha-positive tumors have a poor prognosis. To screen and to identify environmental compounds that perturb the ERR signaling pathways could provide valuable information for potential therapeutic or preventive measures in the treatment of metabolic disease. For identifying ERR agonists, ERR cell line (provided by NTP) has been used to screen Tox21 10K library.
The ERR cells were dispensed at 2,000 cells/5 ul/well in 1536-well white plates using a Multidrop dispenser. After the assay plates were incubated at a 37 C/5% CO2 incubator for 6 hours, 23 nL of compounds dissolved in DMSO, positive and negative controls or DMSO only was transferred to the assay plate by a pin tool. The plates were incubated at 37 C for 18 hours. 4 ul/well of One-Glo reagent was added into the assay plates using a Flying Reagent Dispenser. After 30-minute incubation at room temperature, the luminescence intensity in the plates was measured using a ViewLux plate reader.
(In general: qHTS replaces the single test concentration by a dilution series.)
With `Clc1ccc(C(c2ccccc2Cl)C(Cl)(Cl)Cl)cc1` (stereo unspecified), the activity change, positive = activation is -15.1%.
For `Clc1ccc(C(c2ccc(Cl)cc2)C(Cl)(Cl)Cl)cc1`, the activity change, positive = activation was -17.1%.

Still in this experiment, the particulars now being: ERR reporter cell line, ONE-Glo luciferase, 18 h; at 92.4 µM (top of the series).
For the compound `Clc1ccc(C(c2ccccc2Cl)C(Cl)(Cl)Cl)cc1` (stereo unspecified), the activity change, positive = activation was -41.5%.
As for `Clc1ccc(C(c2ccc(Cl)cc2)C(Cl)(Cl)Cl)cc1`, the activity change, positive = activation was -47.6% and -41.9%.

Staying with this experiment, now noted: ERR reporter cell line, ONE-Glo luciferase, 18 h; at 92.4 µM (top of the series) unless noted.
As for `CC(C)(c1ccc(O)c(-c2ccccc2)c1)c1ccc(O)c(-c2ccccc2)c1`, the activity change, positive = activation is -69.8%.
On the same count and under the same terms, for `C[As+](C)(C)CC(=O)[O-]` the value was 5.87%.
On the same count and under the same terms, next, `Nc1ccc(Cc2ccc(N)c(Cl)c2)cc1Cl`: -35.2%; `CCCCOP(=O)(CCCC)OCCCC`: -2.44%.
As for `Cc1ccc(C(=O)Cl)cc1`, the activity change, positive = activation was 7.48%.
On to `CC(C)(O)c1cnn2c(-c3ccc(F)c(-c4c(F)cccc4C#N)c3)cnc2n1`, for which the activity change, positive = activation was -53.4%.
For the compound `Oc1ccc(C2(c3ccc(O)cc3)c3ccccc3-c3ccccc32)cc1`, the activity change, positive = activation is -78.7%.
Take `CCOP(=S)(OCC)SCCS(=O)(=O)CC`: the activity change, positive = activation was 1.7%.
For the compound `CCSC(C)CC1CC(=O)C(/C(CC)=N/OC/C=C/Cl)=C(O)C1` (stereo unspecified), the activity change, positive = activation is -10.8% [at 42.5 µM].
Same read-out and setting: for `COC(=O)N(C(=O)N1CO[C@@]2(C(=O)OC)Cc3cc(Cl)ccc3C2=N1)c1ccc(OC(F)(F)F)cc1` the value was -47.5%.
As to `S=C(SSC(=S)N1CCCCC1)N1CCCCC1`, the activity change, positive = activation is -70.7% [at 42.5 µM].
Take `CC(=O)C(Cl)(Cl)Cl`: the activity change, positive = activation is -67.8%.
On the same count and under the same terms, next, `Cl/C=C\CCl`: 3.81%; `CCCCCCCCCCCCCCCCCCn1cc[n+](C)c1`: -74.3%.
For the compound `O=C1C=CC(=O)c2ccccc21`, the activity change, positive = activation was -74.8%.
`CCc1cc(C)cc(CC)c1-c1c(OC(=O)C(C)(C)C)n2n(c1=O)CCOCC2`: the activity change, positive = activation is -10%.
In the case of `COC12CC[C@@]3(C[C@@H]1C(C)(O)C(C)(C)C)[C@H]1Cc4ccc(O)c5c4[C@@]3(CCN1CC1CC1)[C@H]2O5` (stereo partly specified), the activity change, positive = activation was -68%.
For the compound `C[C@]12CC[C@H](O)C[C@H]1CC[C@@H]1[C@@H]2C[C@@H](O)[C@]2(C)[C@@H](C3=CC(=O)OC3)CC[C@]12O`, the activity change, positive = activation was -63.4% (active).
Consider `ClC1=C(Cl)[C@]2(Cl)[C@@H]3[C@@H]4C[C@@H]([C@H]5O[C@@H]45)[C@@H]3[C@@]1(Cl)C2(Cl)Cl`, for which the activity change, positive = activation was -52.1%.
Turning to `COc1cccc(C(=O)CCN[C@@H](C)[C@H](O)c2ccccc2)c1`, the activity change, positive = activation is 2.02% [at 42.5 µM].
Consider `Clc1ccc(CO/N=C(\Cn2ccnc2)c2ccc(Cl)cc2Cl)c(Cl)c1`, for which the activity change, positive = activation is -54.4% [at 42.5 µM].
With `O=C(CCl)Nc1ccccc1`, the activity change, positive = activation was -72.1%.
In the case of `ClC1=C(Cl)C2(Cl)C3C(Cl)C(Cl)CC3C1(Cl)C2(Cl)Cl` (stereo unspecified), the activity change, positive = activation is -78.9% and -65.6%.
`O=C(CBr)c1ccc(O)cc1`: the activity change, positive = activation is -26%.
Regarding `O=S(=O)(c1ccc(Cl)cc1)c1ccc(Cl)cc1`, the activity change, positive = activation is -35.9%.
As to `O=c1ssc(Cl)c1Cl`, the activity change, positive = activation is -17.9%.
Take `Cc1cc(C)cc(OP(=O)(Oc2cc(C)cc(C)c2)Oc2cc(C)cc(C)c2)c1`: the activity change, positive = activation is 0.886%.
`C=CCOC(N)=O`: the activity change, positive = activation was 2.68%.
For `CC(=O)c1cc(C(C)(C)C)cc2c1CCC2(C)C`, the activity change, positive = activation was -2.02%.
For the compound `Clc1ccc(-c2ccc(Cl)c(Cl)c2Cl)c(Cl)c1Cl`, the activity change, positive = activation is 6.41%.
As to `CN(C)C1CSSSC1`, the activity change, positive = activation was -13.3%.
Take `COc1cc(C=O)cc2c1[C@H](COC(N)=O)[C@]1(OC(C)=O)ON2C[C@H]2[C@@H]1N2C(C)=O`: the activity change, positive = activation is -41%.
As for `CC(C)[C@H](C(=O)OC(C#N)c1cccc(Oc2ccccc2)c1)c1ccc(OC(F)F)cc1` (stereo partly specified), the activity change, positive = activation was -19.1%.
With `ClCCN1CCOCC1`, the activity change, positive = activation was -2.74%.
For `O=[N+]([O-])c1ccc(Oc2ccc(C(F)(F)F)cc2[N+](=O)[O-])cc1`, the activity change, positive = activation is -23.5%.
For `c1ccc(Nc2ccc3ccccc3c2)cc1`, the activity change, positive = activation was 53.3% (active) and 56% (active).
The same measure, in the same setting: for `CC1CCC(C(C)C)C(OC(=O)c2ccccc2N)C1` (stereo unspecified) the value was -55.4%.
